Compound activity as filed in PubChem BioAssay.
An excerpt weighted towards active compounds, which were near 2.8% of everything screened.
POLB inh – blocks human DNA polymerase beta activity | P06746 | Pol beta primer extension/strand displacement, fluorescence kinetic | Potency, µM (top dose mostly 114 µM), without a hit: at the highest dose activity change, negative = inhibition, hits mostly inhibitors | 340,000 compounds, 1.3% hits; further: potency means the concentration at half of the fitted maximal effect; on the % scale 0 is the no-effect control and ±100 the full control effect
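Pol beta (10 nM) and compounds were preincubated 15 min at room temperature, then 50 nM substrate (final) started primer extension/strand displacement. Reads were taken at 0 and 10 min; concentration-response data were fitted to a four-parameter Hill equation.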
PI5P4Ka inh – PI5P4K alpha (human) kinase inhibition; P48426; PI5P4Kalpha enzyme, ADP-Glo luminescence, 60 min; active compounds read low; max response, %; 330,000 compounds, 1.2% hits; active means max response of -50% or lower; inconclusive means between -30% and -50%; inactive means -30% or higher; further: value at the top dose of about 77 µM; on the % scale 0 is the no-effect control and ±100 the full control effect
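Compounds were pin-transferred onto PI5P4Kalpha and substrate in HEPES pH 7.4 buffer with EGTA, CHAPS and 5% DMSO. ATP (5 microM final) started the reaction, which ran 60 minutes at room temperature before ADP-Glo detection.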
Pol kappa inh-1 – blocks human DNA polymerase kappa activity. Q9UBT6. Potency, µM (titrated, usually from 107 µM), for inactives: at the highest dose activity, negative = inhibition, usual class: inhibitors. 400,000 compounds, 0.53% hits. purified Pol kappa, fluorescent DNA synthesis assay, 10 min. AID 588579; further: potency means the concentration at half of the fitted maximal effect; on the % scale 0 is the no-effect control and ±100 the full control effect
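Here, compound and 10 nM enzyme are combined for 15 min at room temperature; adding 50 nM substrate (final) starts DNA synthesis, tracked by fluorescence at 0 and 10 min against buffer-only wells.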
Pol eta inh-1 – blocks human DNA polymerase eta activity; 390,000 compounds, 1.2% hits; recombinant Pol eta, fluorescent DNA replication assay; Potency, µM (doses to about 114 µM), without a hit: top-dose activity change, negative = inhibition, usual class: inhibitors; further: potency means the concentration at half of the fitted maximal effect; on the % scale 0 is the no-effect control and ±100 the full control effect
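Pol eta (10 nM) was preincubated with compounds for 15 min at room temperature, after which fluorescent replication substrate (50 nM final) was added to start the reaction. Fluorescence was read kinetically at 0 and 10 min.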
WRN helicase inh – WRN helicase (human) inhibition. Q14191. AID 651768. 360,000 compounds, 0.46% hits. Potency, µM (series often up to 114 µM), inactives show top-dose activity change, negative = inhibition, most hits filed as inhibitors. WRN helicase unwinding, fluorescent forked duplex, kinetic; further: potency means the concentration at half of the fitted maximal effect; on the % scale 0 is the no-effect control and ±100 the full control effect; nearly all actives have a fitted effect of over 55% in size
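WRN at 20 nM final preincubated with compound 15 min at room temperature; reaction started with 100 nM fluorophore/quencher forked duplex oligonucleotide and 2 mM ATP final. Unwinding followed kinetically by red fluorescence (ex 525, em 598 nm).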
POLI inh – DNA polymerase iota (human) inhibition. Q9UNA4. Pol iota fluorescent replication assay, 10 min. Potency, µM (series often up to 115 µM), for the others: at the top dose activity, negative = inhibition, usual class: inhibitors. 390,000 compounds, 1% hits; further: potency means the concentration at half of the fitted maximal effect
Target sequence (Q9UNA4 whole entry, looked up): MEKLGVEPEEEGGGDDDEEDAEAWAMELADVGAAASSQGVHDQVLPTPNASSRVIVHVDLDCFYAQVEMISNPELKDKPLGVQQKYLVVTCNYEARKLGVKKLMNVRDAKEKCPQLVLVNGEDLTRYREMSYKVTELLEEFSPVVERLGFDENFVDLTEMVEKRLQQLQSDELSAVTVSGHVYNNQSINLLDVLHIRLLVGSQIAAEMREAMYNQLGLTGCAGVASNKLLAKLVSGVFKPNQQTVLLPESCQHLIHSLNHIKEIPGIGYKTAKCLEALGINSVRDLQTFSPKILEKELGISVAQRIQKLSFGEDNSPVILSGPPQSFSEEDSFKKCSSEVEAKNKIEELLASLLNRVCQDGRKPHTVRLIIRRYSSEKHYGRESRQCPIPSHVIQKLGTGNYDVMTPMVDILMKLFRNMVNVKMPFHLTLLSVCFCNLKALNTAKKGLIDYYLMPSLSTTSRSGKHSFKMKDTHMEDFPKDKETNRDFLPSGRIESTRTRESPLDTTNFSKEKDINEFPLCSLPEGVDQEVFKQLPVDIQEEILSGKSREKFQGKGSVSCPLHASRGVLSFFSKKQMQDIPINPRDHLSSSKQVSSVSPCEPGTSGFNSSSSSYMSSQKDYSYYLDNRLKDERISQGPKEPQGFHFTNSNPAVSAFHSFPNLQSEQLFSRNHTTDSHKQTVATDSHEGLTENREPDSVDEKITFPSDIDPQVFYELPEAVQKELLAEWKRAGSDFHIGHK
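Pol iota at 10 nM preincubated 15 min with compounds at room temperature; reaction started with fluorescent substrate, 50 nM final. Fluorescence read kinetically at 0 and 10 min; buffer-only wells as negative control.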
GALK confirm – confirmation of human galactokinase (GALK) inhibitors; purified GALK, Kinase-Glo ATP depletion luminescence; shares compounds with Pol eta inh-1; Potency, µM (highest dose often 115 µM), for the others: at the top dose activity, negative = inhibition, usual class: inhibitors; 150 compounds, 70% hits; AID 2015
Redox cycling – counter-screen for GALK inhibitors: redox cycling H2O2 generation. shares compounds with Pol eta inh-1. Phenol red-HRP H2O2 redox cycling, absorbance 600 nm. Potency, µM (doses to about 115 µM), for the others: at the highest dose activity change, negative = H2O2 signal, most hits filed as inhibitors. 150 compounds, 40% hits. AID 2035
HEK293 viability – counter-screen for GALK inhibitors: HEK293 cell cytotoxicity | HEK-293 viability, ATP luminescence (CellTiter-Glo), 24/48 h | 170 compounds, 10% hits | Potency, µM (highest dose often 46.1 µM), without a hit: top-dose activity change, negative = cytotoxicity, actives largely listed as inhibitors | shares compounds with Pol eta inh-1; further: potency means the concentration at half of the fitted maximal effect; on the % scale 0 is the no-effect control and ±100 the full control effect
Pol kappa inh-2 – Pol kappa (human) inhibition, cherry-pick confirmation | purified Pol-kappa, fluorescent strand-displacement substrate | 920 compounds, 76% hits | Potency, µM, actives largely listed as inhibitors | shares compounds with Pol eta inh-1; further: potency means the concentration at half of the fitted maximal effect
Pol eta inh-2 – Pol eta (human) inhibition, cherry-pick confirmation; Pol eta primer extension, TAMRA/BHQ fluorescence, 10 min; Potency, µM, hits mostly inhibitors; shares compounds with Pol eta inh-1; 2,600 compounds, 64% hits; further: potency means the concentration at half of the fitted maximal effect
An asterisk follows results filed as active; u = inconclusive; x = no result given; [ ] = remark or other dose. Unless noted, the call rests on the fitted dose curve; in most records, active means well fitted curve in the direction sought with a large enough effect; inconclusive means small, poorly fitted or top-dose-only effect, or another doubt; inactive means no such curve, though single readings can be large; an effect the other way counts as inactive or inconclusive.

SMILES | POLB inh | PI5P4Ka inh | Pol kappa inh-1 | Pol eta inh-1 | WRN helicase inh | POLI inh | Pol eta inh-2 | others
O=C(Nc1nc(-c2ccccn2)cs1)c1ccco1 | u | u | -20.9% | u | -13.8% | -0.2% | x
Cc1ccc(Nc2nc(N)nc(N)c2N=O)cc1C | x | -4.7 | x | x | -2.1% | x | x
COc1cc(OC)c(NC(=O)CN(C)S(=O)(=O)c2ccc3[nH]c(=O)oc3c2)cc1Cl | u | 1.7 | u | 22.4µM* | -6.6% | -5.4% | u | Pol kappa inh-2=42.3*
C=C1NC(=O)c2cc(CN(C)c3ccc(C(=O)N[C@@H](CCC(=O)O)C(=O)O)s3)ccc2N1 | x | x | -1.0%[60.1 µM] | x | x | x | x
CC1=[N+]([O-])C(C)(C)N(O)C1(C)C | 30.2% | -3.1 | -3.8% | -11.8% | 3.8% | -12.6%[58.9 µM] | x
O=S(=O)(Oc1ccc(C(=S)N2CCOCC2)cc1)c1ccc(Cl)cc1 | 5.4% | -4.4 | -9.3% | -7.5% | -19.5% | 82.7% | x
COc1cc(OC)c(/C=C2\SC(=O)N(CC(=O)Nc3ccccc3F)C2=O)c(OC)c1 | 28.7% | -0.8 | -6.3% | -6.8% | 1.9% | 8.4% | x
CCN(CC)c1ccc(C=C2C(=O)OC(C)(C(C)(C)C)OC2=O)cc1 (stereo not drawn) | 14.2% | 3.0 | 2.2% | -13.1% | u | u | x
Cc1ccc(S(=O)(=O)N2[C@@H](c3cccc(Cl)c3)C(C(=O)O)=CC[C@H]2c2ccc(C(C)C)cc2)cc1 | x | -23.7 | u | 89.1µM* | -3.8%[11.6 µM] | u | x | Pol kappa inh-2=u
COC(=O)C/C=N/N=C1/NC(=O)/C(=C/C(=O)O)S1 | 39.8µM* | -70.9* | 44.7µM* | 39.8µM* | -33.1% | 14.1µM* | 47.8*
O=C1C=C(N(CCO)Cc2ccccc2)c2ccccc2C1=O | -17.2% | -8.7 | -12.8% | 20µM* | -5.0% | 4.47µM* | x | GALK confirm=11.9µM*;Redox cycling=5.95µM*;HEK293 viability=-2.0%
CC(C)COC(=O)Cn1nnc2sc(-c3ccccc3)cc2c1=O | 36.2% | x | -2.7% | x | x | 14.1% | x
COc1ccc(CN(Cc2ccccc2)C(=O)c2ccno2)cc1COc1ccc(NC(C)=O)cc1 | x | x | 79.4µM* | x | x | 39.8µM* | u
COc1ccc(/C=c2\s/c(=C(/C#N)C(=O)NCc3ccco3)n(-c3ccccc3)c2=O)cc1 | 2.1% | 0.0 | 1.5% | -9.8% | 0.7%[57.1 µM] | 52.8% | x
CS(=O)(=O)N1Cc2ccccc2CC1C(=O)O (stereo not drawn) | 17.8µM* | -9.1 | u | 8.91µM* | -10.7%[11.6 µM] | u | 60.1*
CCOC(=O)c1c(C)sc(-c2c(-c3cc(C)ccc3C)[nH]c3c2c(=O)[nH]c(=O)n3C)c1O | u | x | -26.3% | x | x | 89.1µM* | u
Cc1ccc(NC(=O)Cn2c(=O)n(CCC(=O)NCc3ccccc3Cl)c(=O)c3ccccc32)cc1 | 1.4% | x | 13.3% | -8.9% | x | 5.8% | x
CCN1C(=O)/C(=C\c2ccc(-c3ccc([N+](=O)[O-])cc3OC)o2)SC1=Nc1cccc(C(=O)O)c1 | u | -50.2* | -35.8% | 28.2µM* | -12.2%[11.6 µM] | u | 75.7*
